From PubChem
KDM5B inhibitor = Primary screen for KDM5B Histone Demethylases FDH-coupled qHTS; 220,000 tested, 2.6% active; Lysine-specific demethylase 5B (Homo sapiens), Q9UGL1; AID 1347165, 2019; KDM5B demethylase, FDH-coupled NADH fluorescence (FDH is formaldehyde dehydrogenase); Potency, µM (series often up to 57.7 µM), hits mostly inhibitors; active = well fitted inhibition curve with a large enough effect; note: nearly all actives have a fitted effect of over 70% in size
Target sequence (Q9UGL1 whole entry, looked up): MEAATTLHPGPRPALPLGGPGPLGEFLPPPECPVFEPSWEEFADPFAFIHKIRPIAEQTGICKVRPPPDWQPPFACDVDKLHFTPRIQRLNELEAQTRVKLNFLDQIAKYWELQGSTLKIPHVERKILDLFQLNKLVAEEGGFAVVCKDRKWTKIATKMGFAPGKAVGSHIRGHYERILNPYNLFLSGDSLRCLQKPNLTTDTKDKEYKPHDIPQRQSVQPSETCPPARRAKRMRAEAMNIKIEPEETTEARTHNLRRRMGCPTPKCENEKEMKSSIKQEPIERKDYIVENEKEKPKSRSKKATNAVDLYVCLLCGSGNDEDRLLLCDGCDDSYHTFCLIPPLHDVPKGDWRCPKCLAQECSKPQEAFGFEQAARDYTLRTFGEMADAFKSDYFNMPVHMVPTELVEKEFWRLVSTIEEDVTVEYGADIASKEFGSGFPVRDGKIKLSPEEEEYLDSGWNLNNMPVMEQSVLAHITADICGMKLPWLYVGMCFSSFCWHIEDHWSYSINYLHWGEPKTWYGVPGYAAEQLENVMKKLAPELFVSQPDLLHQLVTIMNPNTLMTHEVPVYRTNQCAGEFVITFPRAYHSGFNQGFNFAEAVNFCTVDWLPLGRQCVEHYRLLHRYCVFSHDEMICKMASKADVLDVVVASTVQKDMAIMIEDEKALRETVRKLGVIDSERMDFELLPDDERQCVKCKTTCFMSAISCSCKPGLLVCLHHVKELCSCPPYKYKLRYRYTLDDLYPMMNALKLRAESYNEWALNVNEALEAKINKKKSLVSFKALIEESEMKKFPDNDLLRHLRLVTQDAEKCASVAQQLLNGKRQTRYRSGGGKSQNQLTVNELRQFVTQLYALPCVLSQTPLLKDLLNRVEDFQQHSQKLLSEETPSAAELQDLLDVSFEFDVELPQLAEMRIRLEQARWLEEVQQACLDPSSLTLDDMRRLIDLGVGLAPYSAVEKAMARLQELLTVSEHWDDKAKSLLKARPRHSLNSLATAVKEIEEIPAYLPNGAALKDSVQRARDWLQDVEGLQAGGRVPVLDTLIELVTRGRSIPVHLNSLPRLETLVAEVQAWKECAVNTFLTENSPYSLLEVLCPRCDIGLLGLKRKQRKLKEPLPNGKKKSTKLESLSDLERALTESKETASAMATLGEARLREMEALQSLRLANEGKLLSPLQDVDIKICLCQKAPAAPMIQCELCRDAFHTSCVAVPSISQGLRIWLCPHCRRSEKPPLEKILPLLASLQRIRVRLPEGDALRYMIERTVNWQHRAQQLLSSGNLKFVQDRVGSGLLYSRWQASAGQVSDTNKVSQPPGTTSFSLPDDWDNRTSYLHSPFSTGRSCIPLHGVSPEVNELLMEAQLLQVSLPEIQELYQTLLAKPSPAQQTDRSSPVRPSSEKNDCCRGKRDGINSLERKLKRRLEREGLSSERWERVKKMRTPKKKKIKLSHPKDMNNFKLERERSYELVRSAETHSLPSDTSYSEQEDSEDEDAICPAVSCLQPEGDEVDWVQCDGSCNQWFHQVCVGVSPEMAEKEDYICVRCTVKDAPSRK
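Measured: NADH fluorescence change, 30 min, RT. System: KDM5BΔAP 200 nM final, H3K4me3 peptide, α-KG, Fe(II), ascorbate, NAD⁺ plus FDH, pH 7.5 HEPES. Compounds: titrated, 10 min pre-incubation with enzyme.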
A number is an active result. Many of the other results were omitted from the sample, so hits are more common in it than they were.

Cn1ccc2c(C(=O)NCCc3cnc[nH]3)nc(-c3ccc(N4CCOCC4)cc3)cc21 was read as KDM5B inhibitor inactive.
Screening COCCCNc1nc2c(S(=O)(=O)c3ccc(C)c(C)c3)nnn2c2ccc(Cl)cc12 returned KDM5B inhibitor inactive.
Screening COc1ccc(C(=O)N2CCCn3nc(C)c(-c4ccccc4C(C)C)c32)cc1 returned KDM5B inhibitor inactive.
For Cc1ccc(CN2CCCC3(CNc4ccccc4[S+](=O)([O-])N3)C2)cc1 (configuration not stated) the results were KDM5B inhibitor inactive.
`COc1cccc(-c2noc(-c3ccc(-c4ccc(O)cc4)nc3)n2)c1OC` gave KDM5B inhibitor inactive.
Screening Clc1ccccc1C1Cn2nnc(-c3noc(C4(c5ccccc5)CC4)n3)c2CO1 (configuration not stated) returned KDM5B inhibitor inactive.
Screening O=S1(=O)CCN2C(c3cc(F)ccc3F)=CSC2=N1 returned KDM5B inhibitor inactive.
For O=C(NCCc1cccc(F)c1)C1CCCC1 the results were KDM5B inhibitor inactive.
c1cncc(-c2ccnc(NCC(c3cccnc3)N3CCCCC3)n2)c1 (configuration not stated) was read as KDM5B inhibitor 31.6µM.
`NCc1cccc(-c2cccnc2)c1` gave KDM5B inhibitor inactive.
`C=CCNC(=O)CSCc1coc(-c2ccc(Cl)cc2)n1` gave KDM5B inhibitor inactive.
`Cc1ccc(CN2CCC3(CC2)CN(c2ccncn2)CC3CO)o1` (configuration not stated) gave KDM5B inhibitor inactive.
CCOC(=O)C(C(=O)O)C1CCCCC1 (configuration not stated) was read as KDM5B inhibitor inactive.
`Cc1ccc(N2CC(c3noc(-c4cccc(N(C)C)c4)n3)CC2=O)cc1` (configuration not stated) gave KDM5B inhibitor 35µM.
`CN(C)c1ccc(-c2noc([C@@H]3CCCN3CC3CCCCC3)n2)cn1` gave KDM5B inhibitor 39.8µM.
CO[C@H]1[C@H](NC(=O)c2ccc(F)cc2)c2ccccc2C12CCNCC2 was read as KDM5B inhibitor inactive.
Screening O=C(Nc1ccc(F)cc1F)N1CCN(c2ccc(Cl)c(Cl)c2)CC1 returned KDM5B inhibitor inactive.
COc1ccccc1C(=O)N1CCCn2nc(C)c(-c3ccccc3N3CCCC3)c21 was read as KDM5B inhibitor 13µM.
For COc1cc(C)ccc1OC(=O)C(C)Oc1ccc(Cl)cc1Cl (configuration not stated) the results were KDM5B inhibitor inactive.
For Cn1c(=O)n(Cc2ccccc2F)c(=O)c2c1ncn2Cc1ccccc1 the results were KDM5B inhibitor inactive.
For CC(NC(=O)C1CCN(c2cc(C(F)(F)F)ncn2)CC1)c1ccc(F)cc1 (configuration not stated) the results were KDM5B inhibitor inactive.
COc1ccc([S+](=O)([O-])c2nnn3c2nc(N2CCOCC2)c2ccccc23)cc1 was read as KDM5B inhibitor 79µM.
Cc1cccc(-c2nnc(C(C)Sc3n[nH]c(N)n3)o2)c1 (configuration not stated) was read as KDM5B inhibitor inactive.
Screening Cn1c(COc2ccc(Cl)cc2)n[nH]c1=S returned KDM5B inhibitor inactive.
For COCc1nc2nccc(-c3cccs3)n2n1 the results were KDM5B inhibitor inactive.
`COc1ccc(Nc2nc(Nc3ccc(C)c(C)c3)nc3nccnc23)cc1` gave KDM5B inhibitor inactive.
CCc1noc(-c2cccn3c(CNC(=O)CCc4ccc(OC)cc4)nnc23)n1 was read as KDM5B inhibitor inactive.
CCOc1cc(=O)n2c(c1C(=O)NCc1ccc(F)cc1F)CCCC2 was read as KDM5B inhibitor inactive.
COc1cccc(NC(=O)c2cc3c(N4CCCC4)nc(C)cn3n2)c1 was read as KDM5B inhibitor 35.5µM.
Screening Cc1cc(NC(=O)CCn2nc(-c3cccs3)oc2=O)ccc1Br returned KDM5B inhibitor inactive.
For COc1ccc(CN2CCN(S(=O)(=O)c3cc(OC)ccc3OC)CC2)cc1 the results were KDM5B inhibitor inactive.
C[S+](=O)([O-])c1cccc(-c2cnc3[nH]cc(CC(N)=O)c3c2)c1 was read as KDM5B inhibitor inactive.
`N#CCc1ccc(NC(=O)CCSc2ccc(Cl)cc2)cc1` gave KDM5B inhibitor inactive.
COCC(=O)N1CCC(Oc2ncccc2C(=O)N(C)C)CC1 was read as KDM5B inhibitor inactive.
`N#Cc1nc(-c2ccc([N+](=O)[O-])cc2)oc1NCCc1ccccc1` gave KDM5B inhibitor inactive.
For Cc1nc(-c2ccccc2)n(Cc2ccccc2Cl)c(=O)c1CCO the results were KDM5B inhibitor inactive.
`O=C1CCC2(CNC(=O)c3ccco3)CCCC=C2N1` (configuration not stated) gave KDM5B inhibitor inactive.
C(=C\c1ccccc1)/CNC12CC3CC(CC(C3)C1)C2 was read as KDM5B inhibitor inactive.
`CS(=O)(=O)N1CCC(Nc2nc3ccccc3o2)CC1` gave KDM5B inhibitor inactive.
Screening CCCc1noc(-c2ccn3c(CNC(=O)c4ccc(CC)cc4)nnc3c2)n1 returned KDM5B inhibitor 25µM.
Screening COc1ccc(OC)c(NC(=O)c2nc3nc(C)cc(C(F)F)n3n2)c1 returned KDM5B inhibitor inactive.
For CC(=O)N1CCCC(C(=O)NCCc2csc(-c3ccncc3)n2)C1 (configuration not stated) the results were KDM5B inhibitor 22.4µM.
For COCCn1c(=O)c2c(n1Cc1ccccc1)CN(Cc1cccc(C)n1)CC2 the results were KDM5B inhibitor 35µM.
`Cc1cc(C(=O)NCC(C)C)c2c(C3CCNCC3)noc2n1` gave KDM5B inhibitor inactive.
C=CCNC(=O)[C@@H]1Cc2cn(Cc3c(C)noc3C)c3cccc(c23)[C@H](CC(C)C)N1 was read as KDM5B inhibitor 28.2µM.
Screening Cc1nc(-c2ccc(F)cc2)n(CC(=O)NCc2ccc3c(c2)OCO3)c(=O)c1CCO returned KDM5B inhibitor inactive.
COCCCNC(=O)C1(C)CN(Cc2ccccc2)Cc2ccc(NCC(C)C)nc21 (configuration not stated) was read as KDM5B inhibitor inactive.
Screening COc1cccc(CN2Cc3cc(NC(=O)c4ccc([N+](=O)[O-])cc4)ccc3OC(C)C2=O)c1OC (configuration not stated) returned KDM5B inhibitor inactive.
For COc1cc(Cl)ccc1C(=O)N1C[C@@H](F)C[C@H]1C(=O)N1CCCCC1 the results were KDM5B inhibitor inactive.
Screening COc1ccc(-c2ccnc(-c3nnc(C)n3CCN(C)C)c2)cc1OC returned KDM5B inhibitor 28µM.
Screening CC(O)CNS(=O)(=O)c1ccc(-c2ccc(S(=O)(=O)NCC(C)O)cc2)cc1 (configuration not stated) returned KDM5B inhibitor inactive.
`Cc1nn(C)cc1CN(C)CC1(O)CCCN(Cc2ccc(F)cc2)C1=O` (configuration not stated) gave KDM5B inhibitor inactive.
O=C(c1ccc(N2CC3CC(C2)[C@H]2CCCC(=O)N2C3)nc1)N1CCC(Cc2ccccc2)CC1 (some centres not stated) was read as KDM5B inhibitor 32µM.
Screening Cc1cc(Cn2cc3c4c(cccc42)[C@H](CC(C)C)N[C@H](C(=O)NCCN2CCOCC2)C3)no1 returned KDM5B inhibitor inactive.
For CC(C)CN1C(=O)c2cccn2CC1C(=O)NCCCN1CCOCC1 (configuration not stated) the results were KDM5B inhibitor inactive.
O=C(NCc1ccc(-n2cccn2)cc1)c1cc(F)ccc1Br was read as KDM5B inhibitor inactive.
Screening COc1ccc(NC(=O)c2cc(NC(=O)C(C)C)cc3nc(C)ccc23)cc1 returned KDM5B inhibitor inactive.
`C=CCN1CCN(C(=O)c2cccs2)CC1` gave KDM5B inhibitor inactive.
